Data taken from PubChem BioAssay.
A number with no mark means an inactive call. This is one part of the list. Activity calls are given as the source filed them.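 The calls were made as follows, unless noted: active = mean inhibition above the low-control mean inhibition plus three low-control SD (cut at about 11% in these data); inactive = the rest.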

Biological target: Receptor-interacting serine/threonine-protein kinase 2 (Homo sapiens) (UniProt O43353)
Sequence (O43353 whole entry, looked up): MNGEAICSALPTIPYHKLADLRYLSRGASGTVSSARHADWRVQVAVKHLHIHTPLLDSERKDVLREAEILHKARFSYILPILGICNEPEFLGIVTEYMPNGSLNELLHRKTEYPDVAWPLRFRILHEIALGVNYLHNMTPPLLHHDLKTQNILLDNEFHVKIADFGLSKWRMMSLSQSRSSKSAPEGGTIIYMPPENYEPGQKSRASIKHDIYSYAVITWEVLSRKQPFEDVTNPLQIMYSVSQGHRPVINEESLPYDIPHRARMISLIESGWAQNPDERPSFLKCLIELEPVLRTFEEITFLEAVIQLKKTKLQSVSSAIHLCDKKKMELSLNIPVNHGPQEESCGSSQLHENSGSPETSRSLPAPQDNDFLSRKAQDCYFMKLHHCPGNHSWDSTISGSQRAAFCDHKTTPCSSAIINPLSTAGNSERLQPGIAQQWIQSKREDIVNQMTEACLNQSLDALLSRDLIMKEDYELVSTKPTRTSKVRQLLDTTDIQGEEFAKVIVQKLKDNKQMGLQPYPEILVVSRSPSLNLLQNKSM
Experiment: inhibitors of RIPK2 association with NOD2 – fluorescence, CHO cells, BLA complementation, triplicate, confirmation (AID 624370;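 active = mean inhibition across replicates above a set limit taken from the earlier primary screen, cut at about 21% in these data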;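 also: 0% = DMSO-only wells and the high end = clavulanate BLA-blocked wells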)
Conditions: CCF4 FRET, at 4.98 µM, stronger effect = higher value
In the case of `COc1ccc(NC(=O)C(c2ccncc2)n2c(=O)c(-c3cc4ccccc4[nH]3)nc3ccccc32)cc1` (stereo not given), the inhibition was 39.5% (active). In the case of `COc1ccc(C2=CC(c3cccc(OC)c3)n3nnnc3N2)cc1` (stereo not given), the inhibition was 3.71%. For `COc1ccc(C(C[N+](=O)[O-])n2nc(C)cc2C)cc1` (stereo not given), the inhibition was 40.9% (active). In the case of `COc1ccc2c(c1OC)C(=O)OC2Nc1nc(-c2ccccc2)cs1` (stereo not given), the inhibition was 10.3%. Molecule `O=C(NN=Cc1ccc(N2CCOCC2)cc1)c1cc2ccccc2cc1O` has an inhibition of 0.56%.

Test system: not listed separately
Experiment: BLA reporter readout interference – cell-based, CHO-K1 CMV-bla, CCF4 FRET, fluorescence, artefact control for NOD2-RIPK2 interaction inhibitor project, confirmation (AID 624371);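 also: 0% = DMSO only wells and 100% = clavulanate high control wells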
Conditions: CCF4 FRET ratio, counterscreen, at 4.98 µM, stronger effect = higher value
Work on `COc1cccc2sc(N(CCCN(C)C)C(=O)CCS(=O)(=O)c3ccccc3)nc12` yielded an inhibition of 8.45%. `O[C@H]1C[C@H](c2ccc(Cl)cc2)N(Cc2cccs2)C[C@@H]1n1cc(C2CC2)nn1` gave an inhibition of 0.34%. `O=[N+]([O-])/C=C/c1ccc2c(ccn2Cc2ccccc2)c1` showed an inhibition of 7.27%. With `O=C1C(=O)N(CC2COc3ccccc3O2)c2ccccc21` (stereo not given) the inhibition was -10.2%. Work on `CC(C)(C)OC(=O)N1CCC(NC(=O)c2[nH]cnc2C(=O)N[C@@H](Cc2ccccc2)C(=O)OCc2ccccc2)CC1` yielded an inhibition of -4.79%. For `CN1CCN(/N=C/c2ccc(-c3ccc([N+](=O)[O-])cc3)o2)CC1`, the inhibition was 23.5% (active). In the case of `CC(=O)Nc1ccc(C=Cc2ccc([N+](=O)[O-])cc2)cc1`, the inhibition was 33.9% (active). With `Cc1nnc(SCC(=O)Nn2cnnc2)s1` the inhibition was -0.41%. With `Cc1cccc(-n2ncc(Cl)c(Cl)c2=O)c1` the inhibition was 2.52%. In the case of `Cc1ccc(NC(=O)Cn2sc3ccccc3c2=O)cc1`, the inhibition was 3.75%. `O=C(CSc1ncn[nH]1)Nc1nc(-c2cccc([N+](=O)[O-])c2)cs1` showed an inhibition of 3.63%. For `O=C1CC(C(F)(F)C(F)(F)C(F)(F)C(F)(F)F)=Nc2ccccc2N1`, the inhibition was 0.83%. Molecule `CCOC(=O)C1=C(C)N(C[C@@H]2CC[C@@H](Cc3ccc(-c4ccccc4)cc3)O2)C(=O)NC1c1ccc([N+](=O)[O-])cc1` (stereo not given in full) has an inhibition of -1.01%. `C[C@H]1CN([C@@H](C)CO)C(=O)c2cc(-c3cccc(F)c3)cnc2O[C@@H]1CN(C)S(C)(=O)=O` gave an inhibition of -1.39%. With `COc1ccc(NC(=O)C(c2ccncc2)n2c(=O)c(-c3cc4ccccc4[nH]3)nc3ccccc32)cc1` (stereo not given) the inhibition was 61.5% (active). In the case of `COc1ccc(C2=CC(c3cccc(OC)c3)n3nnnc3N2)cc1` (stereo not given), the inhibition was 10.4% (active). Molecule `COc1ccc(C(C[N+](=O)[O-])n2nc(C)cc2C)cc1` (stereo not given) has an inhibition of -5.9%. Work on `COc1ccc2c(c1OC)C(=O)OC2Nc1nc(-c2ccccc2)cs1` (stereo not given) yielded an inhibition of 6.11%. For `O=C(NN=Cc1ccc(N2CCOCC2)cc1)c1cc2ccccc2cc1O`, the inhibition was 2.74%.

Test system: transactivating tegument protein VP16 (Human herpesvirus 1)
Experiment: compounds suppressing VP16-driven luciferase signal – cell-based, luminescence, single concentration, counter-screen for SRC2 inhibitor project (AID 652007; in the data active = inhibition above about 36%)
Conditions: cell-based VP16 transactivation luciferase reporter, at 8.9 µM, stronger effect = higher value
In the case of `C=CCNc1ncnc2ccc(Br)cc12`, the inhibition was 1.3%. Work on `Cc1ccc(-c2nnc(SCC(=O)Nc3ccccc3F)o2)cc1` yielded an inhibition of 19.4%. In the case of `O=C1C=C(NCCc2cc(Br)c(O)c(Br)c2)C(=O)c2ncccc21`, the inhibition was 4.39%. In the case of `Cn1nnnc1Sc1ncnc2scc(-c3ccc4c(c3)OCO4)c12`, the inhibition was 0.45%. For `c1ccc2c(-c3cccc4nccn34)cncc2c1`, the inhibition was 5.09%. For `O=C(Nc1cccc2c1CCCC2)c1cc([N+](=O)[O-])ccc1Cl`, the inhibition was 48.5% (active). `CCn1ccnc1CN(C)Cc1cn[nH]c1-c1ccc(F)cc1F` showed an inhibition of -19.6%. Molecule `c1cn(-c2ncnc3sc4c(c23)CCCC4)cn1` has an inhibition of -1.75%. For `O=C(Nc1ccc(N2CCN(C(=O)c3ccco3)CC2)c(Cl)c1)c1cc2ccccc2o1`, the inhibition was 53.3% (active). Work on `O=C(Nc1ccc2c(c1)OCCO2)c1[nH]c(C(F)(F)F)nc1-c1ccccc1` yielded an inhibition of -38.1%. Molecule `CC(=O)Nc1ccc(OCC(=O)Nc2ccc(Cl)c(S(=O)(=O)N3CCOCC3)c2)cc1` has an inhibition of -7.09%. With `Cc1cc(NC(=O)Cc2ccccc2)c2ccccc2n1` the inhibition was 9.96%. With `Cc1ccc(-c2cc(C(=O)NCCCN3CCOCC3)no2)cc1` the inhibition was -12.9%. `Cc1sc2ncnc(N3CCC(C(=O)N(C)CC(=O)Nc4cccc(F)c4)CC3)c2c1C` showed an inhibition of -11.2%. Work on `CCOC(=O)c1c(C)cc2c(CO)n[nH]c(=O)c2c1C` yielded an inhibition of -8.56%. Molecule `Cc1sc2ncnc(NC3CCN(Cc4ccccc4)CC3)c2c1C` has an inhibition of 14.3%. With `Cc1cc(Nc2cccc(Cl)c2)nc(NCc2ccccc2)n1` the inhibition was -3.2%. With `COc1ccccc1NS(=O)(=O)c1cccc(NC(=O)c2cncc(Br)c2)c1` the inhibition was 14.8%.

Biological target: Nuclear receptor coactivator 2 (Homo sapiens) (UniProt Q15596)
Sequence (Q15596 whole entry, looked up, the tested form may be a part): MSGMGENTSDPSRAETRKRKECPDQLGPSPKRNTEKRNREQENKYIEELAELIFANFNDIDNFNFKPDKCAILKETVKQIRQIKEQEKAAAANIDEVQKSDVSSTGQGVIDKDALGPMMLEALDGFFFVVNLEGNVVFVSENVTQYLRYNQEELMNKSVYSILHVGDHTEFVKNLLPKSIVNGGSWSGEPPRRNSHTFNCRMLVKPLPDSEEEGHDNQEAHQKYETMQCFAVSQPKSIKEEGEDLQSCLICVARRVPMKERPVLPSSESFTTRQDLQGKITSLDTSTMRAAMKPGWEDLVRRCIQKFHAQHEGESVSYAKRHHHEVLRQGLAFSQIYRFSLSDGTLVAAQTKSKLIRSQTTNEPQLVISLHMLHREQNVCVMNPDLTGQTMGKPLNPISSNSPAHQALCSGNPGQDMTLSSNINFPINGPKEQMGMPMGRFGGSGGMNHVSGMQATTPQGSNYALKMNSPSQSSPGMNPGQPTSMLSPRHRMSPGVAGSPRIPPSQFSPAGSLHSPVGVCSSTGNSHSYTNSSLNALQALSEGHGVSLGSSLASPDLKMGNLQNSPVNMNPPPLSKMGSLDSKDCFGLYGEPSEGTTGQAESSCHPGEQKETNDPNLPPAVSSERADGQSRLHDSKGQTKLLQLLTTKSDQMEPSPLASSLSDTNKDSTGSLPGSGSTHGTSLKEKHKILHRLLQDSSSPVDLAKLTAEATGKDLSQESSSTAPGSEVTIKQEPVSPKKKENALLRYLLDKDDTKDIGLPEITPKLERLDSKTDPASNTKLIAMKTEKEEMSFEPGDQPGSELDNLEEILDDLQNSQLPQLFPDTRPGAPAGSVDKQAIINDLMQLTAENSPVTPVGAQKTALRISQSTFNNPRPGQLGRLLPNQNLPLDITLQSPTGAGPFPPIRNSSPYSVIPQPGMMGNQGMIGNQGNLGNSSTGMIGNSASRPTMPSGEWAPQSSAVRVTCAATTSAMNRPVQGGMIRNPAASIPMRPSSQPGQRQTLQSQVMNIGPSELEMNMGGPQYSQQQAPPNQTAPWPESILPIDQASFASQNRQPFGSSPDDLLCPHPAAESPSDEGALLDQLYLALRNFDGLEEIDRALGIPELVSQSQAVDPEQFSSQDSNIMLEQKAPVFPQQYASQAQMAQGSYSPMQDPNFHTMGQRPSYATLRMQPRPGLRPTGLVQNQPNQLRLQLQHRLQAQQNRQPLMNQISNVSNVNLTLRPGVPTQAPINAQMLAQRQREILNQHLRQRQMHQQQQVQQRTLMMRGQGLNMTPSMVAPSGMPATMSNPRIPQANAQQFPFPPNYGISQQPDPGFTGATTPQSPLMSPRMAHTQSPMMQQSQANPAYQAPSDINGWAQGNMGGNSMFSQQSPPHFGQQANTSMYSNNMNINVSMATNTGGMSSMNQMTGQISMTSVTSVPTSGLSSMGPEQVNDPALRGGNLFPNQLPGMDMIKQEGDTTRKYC
Experiment: inhibition of GAL4-SRC2 driven luciferase expression – cell-based, luminescence, HEK293, triplicate, confirmation (AID 652008;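 active = mean inhibition above 46.5%, the solvent-only control mean plus 3 SD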;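 also: 0% = DMSO-treated cells and 100% = Gossypol at 36 µM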)
Conditions: HEK293 GAL4-SRC2 luciferase reporter, at 8.9 µM, stronger effect = higher value
`C=CCNc1ncnc2ccc(Br)cc12` showed an inhibition of 42.1%. For `Cc1ccc(-c2nnc(SCC(=O)Nc3ccccc3F)o2)cc1`, the inhibition was 60% (active). Molecule `O=C1C=C(NCCc2cc(Br)c(O)c(Br)c2)C(=O)c2ncccc21` has an inhibition of 25.9%. Molecule `Cn1nnnc1Sc1ncnc2scc(-c3ccc4c(c3)OCO4)c12` has an inhibition of 21.4%. For `c1ccc2c(-c3cccc4nccn34)cncc2c1`, the inhibition was 11%. In the case of `O=C(Nc1cccc2c1CCCC2)c1cc([N+](=O)[O-])ccc1Cl`, the inhibition was 62.2% (active). Molecule `CCn1ccnc1CN(C)Cc1cn[nH]c1-c1ccc(F)cc1F` has an inhibition of 10.5%. Molecule `c1cn(-c2ncnc3sc4c(c23)CCCC4)cn1` has an inhibition of -4.88%. Work on `O=C(Nc1ccc(N2CCN(C(=O)c3ccco3)CC2)c(Cl)c1)c1cc2ccccc2o1` yielded an inhibition of 3.49%. For `O=C(Nc1ccc2c(c1)OCCO2)c1[nH]c(C(F)(F)F)nc1-c1ccccc1`, the inhibition was 49.1% (active). Molecule `CC(=O)Nc1ccc(OCC(=O)Nc2ccc(Cl)c(S(=O)(=O)N3CCOCC3)c2)cc1` has an inhibition of 19.6%. For `Cc1cc(NC(=O)Cc2ccccc2)c2ccccc2n1`, the inhibition was 24.6%. With `Cc1ccc(-c2cc(C(=O)NCCCN3CCOCC3)no2)cc1` the inhibition was 53.2% (active). In the case of `Cc1sc2ncnc(N3CCC(C(=O)N(C)CC(=O)Nc4cccc(F)c4)CC3)c2c1C`, the inhibition was 25.1%. `CCOC(=O)c1c(C)cc2c(CO)n[nH]c(=O)c2c1C` gave an inhibition of 34.9%. `Cc1sc2ncnc(NC3CCN(Cc4ccccc4)CC3)c2c1C` showed an inhibition of 29%. In the case of `Cc1cc(Nc2cccc(Cl)c2)nc(NCc2ccccc2)n1`, the inhibition was 13.1%. With `COc1ccccc1NS(=O)(=O)c1cccc(NC(=O)c2cncc(Br)c2)c1` the inhibition was 21%.
